# Data reported in the supplement of paper PMC6522484.
# ± gives the standard deviation of the averaged measurements.
# Assays:
# DLD1 [1] = assay: cell viability (CellTiter-Glo) relative to plate median (fraction of plate median); higher = more viable cells; details: 5 µM; treatment time 24 h; reporter: 7TFP
# Method in brief: (§1)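 Luminescence, normalised well by well to the plate median, is tabulated as a mean of independent replicates. There were two replicates, run on colorectal cancer lines stably transduced with lentiviral TCF/Wnt firefly luciferase reporters and dosed with library compounds at a final 5 µM for 24 h. Readouts were firefly luciferase or CellTiterGlo on parallel plates.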
# HCT116 = assay: as above; details: 5 µM; treatment time 24 h; reporter: TCF4/Wnt
# Method in brief: as §1
# SW480 [2] = assay: as above; details: 5 µM; treatment time 24 h; reporter: 7TFP
# Method in brief: as §1
# DLD1 [3] = assay: TCF/Wnt firefly luciferase reporter signal relative to plate median (fraction of plate median); higher = higher Wnt reporter signal; details: 5 µM; treatment time 24 h; reporter: 7TFP
# Method in brief: as §1
# SW480 [4] = assay: as above; details: 5 µM; treatment time 24 h; reporter: 7TFP
# Method in brief: as §1
Structure (SMILES),cell viability (DLD1 [1]),cell viability (HCT116),cell viability (SW480 [2]),TCF/Wnt firefly luciferase reporter signal (DLD1 [3]),TCF/Wnt firefly luciferase reporter signal (SW480 [4])
Cc1cc(OC(=O)c2c(C)cc(O)cc2O)cc(O)c1C(=O)O,1.08 ± 0.099,1.03 ± 0.035,1.1 ± 0.071,1.03 ± 0.18,1.06 ± 0.05
"C[C@@H]1CC(=O)c2c(ccc3c2C(=O)c2cccc(O)c2C3=O)C1 [Ochromycinone (Isoform B, compound ID 7489)]",1.1 ± 0.035,1,0.991 ± 0.028,0.781 ± 0.1,0.867 ± 0.047
CC(=O)OCC(CCn1cnc2cnc(N)nc21)COC(C)=O,0.9935 ± 0.0021,0.97 ± 0.04,0.9805 ± 0.0092,0.984 ± 0.052,1.025 ± 0.0071
C=C[C@H]1CN2CC[C@H]1C[C@@H]2[C@@H](O)c1ccnc2ccc(OC)cc12,0.963 ± 0.052,0.966 ± 0.042,0.977 ± 0.047,1.21 ± 0.14,0.933 ± 0.021
O=C(O[C@@H]1Cc2c(O)cc(O)cc2O[C@@H]1c1ccc(O)c(O)c1)c1cc(O)c(O)c(O)c1,0.946 ± 0.061,0.805 ± 0.24,1.04 ± 0.1,1.03 ± 0.11,1.08 ± 0.021
Cc1nc2ccccc2c(=O)[nH]1 [2-Methyl-3H-quinazoline-4-on],0.991 ± 0.011,1.06 ± 0.064,0.979 ± 0.044,1.01 ± 0.09,1.1 ± 0.021
Cn1c(=O)c2c(ncn2C)n(C)c1=O,0.899 ± 0.05,0.953 ± 0.081,0.952 ± 0.0014,0.981 ± 0.11,1.01 ± 0.04
Oc1ccc(OCc2ccccc2)cc1,1.07 ± 0.05,0.975 ± 0.078,0.982 ± 0.017,1 ± 0.17,0.754 ± 0.05
CC(=O)NCCCS(=O)(=O)O,1.03 ± 0.091,1.03 ± 0.028,1.025 ± 0.0071,1.12 ± 0.11,1.06 ± 0.071
Cc1cc(-c2ccccc2)nnc1NCCN1CCOCC1,1.005 ± 0.0071,0.946 ± 0.077,1.03 ± 0.014,1.02 ± 0.035,1.05 ± 0.057
CN(C)CCOC(c1ccccc1)c1ccccc1.Cn1c(=O)c2[nH]c(Cl)nc2n(C)c1=O,0.909 ± 0.025,1.04 ± 0.1,0.927 ± 0.022,1.14 ± 0.13,1.12 ± 0.021
"C=C1C2CCC3(C)C(c4ccoc4)OC(=O)CC13OC1CC(OC(C)=O)C(C)(C)C(CC(=O)OC)C12C (stereo not drawn) [3beta-ACETOXYDEOXYANGOLENSIC ACID, METHYL ESTER]",0.908 ± 0.14,0.946 ± 0.033,0.995 ± 0.05,0.966 ± 0.13,0.8955 ± 0.0021
CN[C@H](CC(C)C)C(=O)N[C@H]1C(=O)N[C@@H](CC(N)=O)C(=O)N[C@H]2C(=O)N[C@H]3C(=O)N[C@H](C(=O)N[C@H](C(=O)O)c4cc(O)cc(O)c4-c4cc3ccc4O)[C@H](O)c3ccc(c(Cl)c3)Oc3cc2cc(c3O[C@@H]2O[C@H](CO)[C@@H](O)[C@H](O)[C@H]2O[C@H]2C[C@](C)(N)[C@H](O)[C@H](C)O2)Oc2ccc(cc2Cl)[C@H]1O,1.08 ± 0.11,1.01 ± 0.014,0.979 ± 0.012,1.09 ± 0.057,1.02 ± 0.035
COc1cnc(NS(=O)(=O)c2ccc(N)cc2)nc1,0.973 ± 0.0057,1.04 ± 0.035,1.03 ± 0.035,1.04 ± 0.22,0.892 ± 0.055
C[C@@H]1CC[C@H]2C(C(=O)O)=C[C@@H]3[C@@H](O)C(C)(C)C[C@@]132 [Pentalenic acid],0.966 ± 0.019,0.941 ± 0.016,1.02 ± 0.042,0.794 ± 0.13,0.98 ± 0.16
CN1CCN(C2=Nc3cc(Cl)ccc3Nc3ccccc32)CC1,1.12 ± 0.071,1.05 ± 0.1,1.005 ± 0.0071,0.916 ± 0.058,0.97 ± 0.043
COC(=O)Nc1nc2cc([S+]([O-])c3ccccc3)ccc2[nH]1 (stereo not given),0.921 ± 0.093,0.869 ± 0.054,1.01 ± 0.08,0.983 ± 0.052,0.885 ± 0.12
CNCCC=C1c2ccccc2CCc2ccccc21,0.9585 ± 0.00071,0.979 ± 0.12,0.972 ± 0.0057,1.02 ± 0.079,1.04 ± 0.12
NCCNCCNCCN,1.03,0.986 ± 0.049,1.01 ± 0.064,0.999 ± 0.058,1.03 ± 0.052
C1CNCCN1,1.004 ± 0.0092,0.96 ± 0.071,0.987 ± 0.018,1.25 ± 0.021,1.05 ± 0.042
C#C[C@]1(OC(C)=O)CC[C@H]2[C@@H]3CCC4=CC(=NO)CC[C@@H]4[C@H]3CC[C@@]21CC (mixture of isomers),1 ± 0.057,1.025 ± 0.0071,0.98 ± 0.025,1.055 ± 0.0071,0.97 ± 0.04
C[C@H]1[C@H](C)CC[C@]2(C(=O)O)CC[C@]3(C)C(=CC[C@@H]4[C@@]5(C)C[C@@H](O)[C@H](O)[C@@](C)(CO)[C@@H]5CC[C@]43C)[C@H]12,1.04 ± 0.072,1.1 ± 0.15,1.1 ± 0.021,0.974 ± 0.093,1.05 ± 0.035
CCOC(=O)c1c(C)cc(OC)cc1O,0.947 ± 0.033,0.908 ± 0.03,0.954 ± 0.066,0.874 ± 0.021,1.04 ± 0.064
CCCCC(CC)CN=C(N)N=C(N)NCCCCCCNC(N)=NC(N)=NCC(CC)CCCC (stereo not given),0.971 ± 0.0057,0.924 ± 0.045,1.02 ± 0.014,1.14 ± 0.028,1.1 ± 0.085
C=CCc1ccccc1OCC(O)CNC(C)C (stereo not given),1.03 ± 0.055,1.04 ± 0.035,0.961 ± 0.035,1.1 ± 0.27,0.852 ± 0.077
CC[C@H]1OC(=O)[C@H](C)[C@@H](O[C@H]2C[C@@](C)(OC)[C@@H](O)[C@H](C)O2)[C@H](C)[C@@H](O[C@@H]2O[C@H](C)C[C@H](N(C)C)[C@H]2O)[C@](C)(O)C[C@@H](C)C(=O)[C@H](C)[C@@H](O)[C@]1(C)O,1.01 ± 0.05,0.986 ± 0.034,1 ± 0.028,0.924 ± 0.09,0.874 ± 0.051
COc1c2ccoc2cc2oc(=O)ccc12,1.02 ± 0.046,0.946 ± 0.018,0.978 ± 0.015,0.984 ± 0.093,1.01 ± 0.028
